# Measurements reported in PubChem BioAssay AID1159580 (chemical genetic matrix, 2015).
# Where “and” joins values, the source holds several entries; their conditions need not be identical. Equal entries are not always repeated. In all, about 5,500 compounds went through this assay and about 2,000 (36%) were called active. Another 18% or so got no clear call; they are omitted. Rule as the data show it: active = normalized growth mostly below about 0.91 (no sharp cut-off); inconclusive = no clear call, values can overlap the other calls; inactive = mostly above about 0.92. The list shows a part of the results.
# Assay: chemical genetic growth profiling, strain panel (AID 1159580);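 also: tested at 20 µM; growth read once vehicle control cultures reached saturation at 30 °C; 1 = growth at the plate median or of vehicle wells; lower values mean less growth of the strain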
# Conditions: S. cerevisiae deletion strains, growth OD
smiles,measurement,setting,value
Oc1c(Cl)cc(Cl)cc1Sc1cc(Cl)cc(Cl)c1O,normalized growth,"locus YAL021C, strain ccr4, stronger effect = lower value",0.067 (active)
same,normalized growth,"locus YAL026C, strain drs2, stronger effect = lower value",0.0634 (active)
same,normalized growth,"locus YAL030W, strain snc1, stronger effect = lower value",0.0557 (active)
same,normalized growth,"locus YBL061C, strain skt5, stronger effect = lower value",0.0575 (active)
same,normalized growth,"locus YBR009C, strain hhf1, stronger effect = lower value",0.061 (active)
same,normalized growth,"locus YBR021W, strain FUR4, stronger effect = lower value",0.989 (inactive)
same,normalized growth,"locus YBR023C, strain chs3, stronger effect = lower value",0.0607 (active)
same,normalized growth,"locus YBR171W, strain sec66, stronger effect = lower value",0.077 (active)
same,normalized growth,"locus YBR229C, strain ROT2, stronger effect = lower value",0.998 (inactive)
same,normalized growth,"locus YBR231C, strain swc5, stronger effect = lower value",0.0615 (active)
same,normalized growth,"locus YBR279W, strain paf1, stronger effect = lower value",0.0577 (active)
same,normalized growth,"locus YCL011C, strain gbp2, stronger effect = lower value",0.0589 (active)
same,normalized growth,"locus YCL016C, strain dcc1, stronger effect = lower value",0.064 (active)
same,normalized growth,"locus YCL029C, strain bik1, stronger effect = lower value",0.964 (inactive)
same,normalized growth,"locus YCL069W, strain vba3, stronger effect = lower value",0.0603 (active)
same,normalized growth,"locus YCR088W, strain abp1, stronger effect = lower value",0.0604 (active)
same,normalized growth,"locus YDL005C, strain med2, stronger effect = lower value",0.0721 (active)
same,normalized growth,"locus YDL035C, strain GPR1, stronger effect = lower value",1.05 (inactive)
same,normalized growth,"locus YDL040C, strain nat1, stronger effect = lower value",0.0555 (active)
same,normalized growth,"locus YDL074C, strain BRE1, stronger effect = lower value",0.979 (inactive)
same,normalized growth,"locus YDL101C, strain DUN1, stronger effect = lower value",0.978 (inactive)
same,normalized growth,"locus YDL185W, strain tfp1, stronger effect = lower value",0.966 (inactive)
same,normalized growth,"locus YDL192W, strain arf1, stronger effect = lower value",0.992 (inactive)
same,normalized growth,"locus YDR001C, strain nth1, stronger effect = lower value",0.0578 (active)
same,normalized growth,"locus YDR069C, strain doa4, stronger effect = lower value",0.0618 (active)
same,normalized growth,"locus YDR101C, strain arx1, stronger effect = lower value",0.978 (inactive)
same,normalized growth,"locus YDR137W, strain rgp1, stronger effect = lower value",0.09 (active)
same,normalized growth,"locus YDR150W, strain NUM1, stronger effect = lower value",0.982 (inactive)
same,normalized growth,"locus YDR159W, strain sac3, stronger effect = lower value",0.0888 (active)
same,normalized growth,"locus YDR162C, strain NBP2, stronger effect = lower value",1.01 (inactive)
same,normalized growth,"locus YDR195W, strain ref2",0.123 (active)
same,normalized growth,"locus YDR297W, strain sur2, stronger effect = lower value",0.0581 (active)
same,normalized growth,"locus YDR318W, strain mcm21, stronger effect = lower value",0.98 (inactive)
same,normalized growth,"locus YDR334W, strain swr1, stronger effect = lower value",0.0632 (active)
same,normalized growth,"locus YDR335W, strain msn5, stronger effect = lower value",0.0596 (active)
same,normalized growth,"locus YDR388W, stronger effect = lower value",0.983 (inactive)
same,normalized growth,"locus YDR392W, strain spt3, stronger effect = lower value",0.081 (active)
same,normalized growth,"locus YDR502C, strain sam2, stronger effect = lower value",0.985 (inactive)
same,normalized growth,"locus YEL003W, strain gim4, stronger effect = lower value",0.0535 (active)
same,normalized growth,"locus YEL037C, strain rad23, stronger effect = lower value",0.0573 (active)
same,normalized growth,"locus YEL061C, strain CIN8 (second series), stronger effect = lower value",0.0607 (active)
same,normalized growth,"locus YEL061C, strain CIN8, stronger effect = lower value",0.988 (inactive)
same,normalized growth,"locus YER015W, strain faa2, stronger effect = lower value",0.0587 (active)
same,normalized growth,"locus YER016W, strain bim1, stronger effect = lower value",0.0576 (active)
same,normalized growth,"locus YER110C, stronger effect = lower value",0.964 (inactive)
same,normalized growth,"locus YER111C, strain swi4, stronger effect = lower value",0.0718 (active)
same,normalized growth,"locus YER155C, strain BEM2 (second series), stronger effect = lower value",0.0937 (active)
same,normalized growth,"locus YER155C, strain BEM2, stronger effect = lower value",0.985 (inactive)
same,normalized growth,"locus YER167W, strain BCK2, stronger effect = lower value",0.996 (inactive)
same,normalized growth,"locus YFR010W, strain ubp6, stronger effect = lower value",0.0679 (active)
same,normalized growth,"locus YGL078C, strain dbp3, stronger effect = lower value",0.984 (inactive)
same,normalized growth,"locus YGL086W, strain mad1, stronger effect = lower value",0.995 (inactive)
same,normalized growth,"locus YGL167C, strain pmr1, stronger effect = lower value",0.0712 (active)
same,normalized growth,"locus YGL173C, strain kem1, stronger effect = lower value",0.0685 (active)
same,normalized growth,"locus YGL227W, strain vid30, stronger effect = lower value",0.0624 (active)
same,normalized growth,"locus YGL240W, strain doc1, stronger effect = lower value",0.0755 (active)
same,normalized growth,"locus YGL248W, strain PDE1, stronger effect = lower value",0.981 (inactive)
same,normalized growth,"locus YGL253W, strain hxk2, stronger effect = lower value",0.0537 (active)
same,normalized growth,"locus YGR078C, strain PAC10, stronger effect = lower value",0.981 (inactive)
same,normalized growth,"locus YGR135W, strain pre9, stronger effect = lower value",0.98 (inactive)
same,normalized growth,"locus YGR229C, strain SMI1, stronger effect = lower value",1.02 (inactive)
same,normalized growth,"locus YGR252W, strain gcn5, stronger effect = lower value",1.03 (inactive)
same,normalized growth,"locus YHR013C, strain ard1, stronger effect = lower value",0.105 (active)
same,normalized growth,"locus YHR027C, strain rpn1, stronger effect = lower value",0.0591 (active)
same,normalized growth,"locus YHR030C, strain SLT2, stronger effect = lower value",0.99 (inactive) and 0.152 (active)
same,normalized growth,"locus YHR079C, strain IRE1 (second series), stronger effect = lower value",0.966 (inactive)
same,normalized growth,"locus YHR079C, strain IRE1, stronger effect = lower value",0.129 (active)
same,normalized growth,"locus YHR094C, strain hxt1, stronger effect = lower value",0.976 (inactive)
same,normalized growth,"locus YHR129C, strain ARP1, stronger effect = lower value",0.994 (inactive)
same,normalized growth,"locus YHR142W, strain chs7, stronger effect = lower value",0.0784 (active)
same,normalized growth,"locus YHR200W, strain rpn10, stronger effect = lower value",0.97 (inactive)
same,normalized growth,"locus YIL066C, strain RNR3, stronger effect = lower value",1.01 (inactive)
same,normalized growth,"locus YIL073C, strain SPO22, stronger effect = lower value",0.942 (inactive)
same,normalized growth,"locus YIL125W, strain kgd1, stronger effect = lower value",0.996 (inactive)
same,normalized growth,"locus YIR030C, strain dcg1, stronger effect = lower value",1.01 (inactive)
same,normalized growth,"locus YJL092W, strain hpr5, stronger effect = lower value",0.0598 (active)
same,normalized growth,"locus YJL095W, strain BCK1 (second series), stronger effect = lower value",0.0564 (active)
same,normalized growth,"locus YJL095W, strain BCK1, stronger effect = lower value",0.951 (inactive) and 0.106 (active)
same,normalized growth,"locus YJL115W, strain asf1, stronger effect = lower value",0.0719 (active)
same,normalized growth,"locus YJL129C, strain trk1, stronger effect = lower value",0.0818 (active)
same,normalized growth,"locus YJL134W, strain LCB3, stronger effect = lower value",0.989 (inactive)
same,normalized growth,"locus YJL154C, strain vps35, stronger effect = lower value",0.0607 (active)
same,normalized growth,"locus YJL164C, strain tpk1, stronger effect = lower value",0.0913 (active)
same,normalized growth,"locus YJL166W, strain qcr8, stronger effect = lower value",0.0591 (active)
same,normalized growth,"locus YJL168C, strain set2, stronger effect = lower value",0.984 (inactive)
same,normalized growth,"locus YJL187C, strain SWE1 (second series), stronger effect = lower value",0.969 (inactive)
same,normalized growth,"locus YJR043C, strain POL32, stronger effect = lower value",1.05 (inactive)
